Reference: ChEMBL document CHEMBL2218924, “A broad activity screen in support of a chemogenomic map for kinase signalling research and drug discovery” (Biochem J, 2013)

Key:
[1] = molecular target: T1, Tyrosine-protein kinase Mer (Homo sapiens) (UniProt Q12866); details: at 1 µM
T1 sequence (whole entry): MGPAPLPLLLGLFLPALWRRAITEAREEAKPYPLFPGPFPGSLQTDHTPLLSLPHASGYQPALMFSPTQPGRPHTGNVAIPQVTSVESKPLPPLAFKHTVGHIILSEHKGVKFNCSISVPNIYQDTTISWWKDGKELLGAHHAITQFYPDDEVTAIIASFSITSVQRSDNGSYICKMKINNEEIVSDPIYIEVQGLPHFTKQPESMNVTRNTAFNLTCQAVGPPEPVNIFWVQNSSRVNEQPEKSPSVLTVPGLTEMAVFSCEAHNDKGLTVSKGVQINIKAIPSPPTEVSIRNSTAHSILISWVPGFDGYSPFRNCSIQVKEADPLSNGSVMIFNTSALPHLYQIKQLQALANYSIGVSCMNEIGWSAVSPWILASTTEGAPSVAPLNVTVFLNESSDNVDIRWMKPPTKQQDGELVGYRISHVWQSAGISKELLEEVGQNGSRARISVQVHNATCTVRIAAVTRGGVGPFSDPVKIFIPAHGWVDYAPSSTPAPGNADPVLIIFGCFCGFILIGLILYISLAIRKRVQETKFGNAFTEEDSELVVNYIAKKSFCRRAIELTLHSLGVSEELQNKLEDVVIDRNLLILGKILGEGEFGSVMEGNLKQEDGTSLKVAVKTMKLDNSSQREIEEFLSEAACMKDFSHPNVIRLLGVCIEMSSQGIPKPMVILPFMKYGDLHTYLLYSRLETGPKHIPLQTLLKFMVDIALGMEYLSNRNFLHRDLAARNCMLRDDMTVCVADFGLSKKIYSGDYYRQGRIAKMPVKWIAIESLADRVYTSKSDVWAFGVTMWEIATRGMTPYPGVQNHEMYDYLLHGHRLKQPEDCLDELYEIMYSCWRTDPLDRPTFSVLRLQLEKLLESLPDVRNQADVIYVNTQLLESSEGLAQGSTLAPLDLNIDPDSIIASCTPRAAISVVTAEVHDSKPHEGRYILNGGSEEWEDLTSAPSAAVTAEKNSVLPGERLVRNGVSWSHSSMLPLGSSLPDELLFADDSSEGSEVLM

[2] = molecular target: T1, Tyrosine-protein kinase Mer (Homo sapiens); details: at 10 µM
[3] = molecular target: Hepatocyte growth factor receptor (Homo sapiens) (UniProt P08581); details: at 1 µM
[4] = molecular target: Hepatocyte growth factor receptor (Homo sapiens) (UniProt P08581); details: at 10 µM
[5] = molecular target: MAP kinase-interacting serine/threonine-protein kinase 2 (Homo sapiens) (UniProt Q9HBH9); details: at 1 µM
[6] = molecular target: MAP kinase-interacting serine/threonine-protein kinase 2 (Homo sapiens) (UniProt Q9HBH9); details: at 10 µM
[7] = molecular target: T2, Muscle, skeletal receptor tyrosine-protein kinase (Homo sapiens) (UniProt O15146); details: at 1 µM
T2 sequence (whole entry): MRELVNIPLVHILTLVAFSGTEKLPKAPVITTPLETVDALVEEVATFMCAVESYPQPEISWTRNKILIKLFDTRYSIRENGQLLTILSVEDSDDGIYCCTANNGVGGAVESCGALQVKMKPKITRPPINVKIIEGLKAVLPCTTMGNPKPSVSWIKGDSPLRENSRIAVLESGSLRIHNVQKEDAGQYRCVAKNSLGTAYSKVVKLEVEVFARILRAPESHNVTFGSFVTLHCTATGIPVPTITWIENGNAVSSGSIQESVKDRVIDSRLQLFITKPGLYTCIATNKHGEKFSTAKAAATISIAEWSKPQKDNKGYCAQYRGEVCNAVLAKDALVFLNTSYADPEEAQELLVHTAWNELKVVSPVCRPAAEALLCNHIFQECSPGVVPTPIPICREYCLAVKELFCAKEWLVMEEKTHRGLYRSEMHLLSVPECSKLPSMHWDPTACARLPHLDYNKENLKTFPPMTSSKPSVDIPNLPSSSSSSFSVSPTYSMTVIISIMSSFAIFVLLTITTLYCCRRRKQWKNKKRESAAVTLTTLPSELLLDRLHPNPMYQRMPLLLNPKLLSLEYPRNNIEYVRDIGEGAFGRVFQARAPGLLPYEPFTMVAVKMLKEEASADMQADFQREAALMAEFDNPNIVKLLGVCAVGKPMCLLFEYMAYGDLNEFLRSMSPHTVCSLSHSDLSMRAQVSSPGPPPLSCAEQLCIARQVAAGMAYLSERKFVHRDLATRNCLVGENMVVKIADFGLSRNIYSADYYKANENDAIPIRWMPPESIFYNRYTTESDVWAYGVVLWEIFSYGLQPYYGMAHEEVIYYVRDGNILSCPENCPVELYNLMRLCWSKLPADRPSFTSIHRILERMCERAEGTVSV

[8] = molecular target: T2, Muscle, skeletal receptor tyrosine-protein kinase (Homo sapiens); details: at 10 µM
[9] = molecular target: T3, Serine/threonine-protein kinase Nek11 (Homo sapiens) (UniProt Q8NG66); details: at 1 µM
T3 sequence (whole entry): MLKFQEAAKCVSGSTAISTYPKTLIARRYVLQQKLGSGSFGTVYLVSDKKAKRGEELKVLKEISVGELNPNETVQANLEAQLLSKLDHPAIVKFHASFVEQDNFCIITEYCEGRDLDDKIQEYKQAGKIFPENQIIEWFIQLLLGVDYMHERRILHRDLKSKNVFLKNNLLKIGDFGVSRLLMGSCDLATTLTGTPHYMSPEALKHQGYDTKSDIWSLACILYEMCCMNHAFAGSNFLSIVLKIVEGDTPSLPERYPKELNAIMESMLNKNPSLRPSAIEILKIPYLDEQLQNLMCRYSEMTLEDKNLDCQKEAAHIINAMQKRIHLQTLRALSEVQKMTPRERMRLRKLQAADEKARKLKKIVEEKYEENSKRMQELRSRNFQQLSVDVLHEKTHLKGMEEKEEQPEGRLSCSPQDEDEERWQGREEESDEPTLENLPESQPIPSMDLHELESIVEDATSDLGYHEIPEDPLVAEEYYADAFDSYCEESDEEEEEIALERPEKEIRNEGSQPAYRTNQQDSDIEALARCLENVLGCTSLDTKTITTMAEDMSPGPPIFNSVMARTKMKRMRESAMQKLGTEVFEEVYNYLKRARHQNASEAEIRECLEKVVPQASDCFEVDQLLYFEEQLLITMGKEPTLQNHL

[10] = molecular target: T3, Serine/threonine-protein kinase Nek11 (Homo sapiens); details: at 10 µM
[11] = molecular target: T4, Serine/threonine-protein kinase Nek2 (Homo sapiens) (UniProt P51955); details: at 1 µM
T4 sequence (whole entry): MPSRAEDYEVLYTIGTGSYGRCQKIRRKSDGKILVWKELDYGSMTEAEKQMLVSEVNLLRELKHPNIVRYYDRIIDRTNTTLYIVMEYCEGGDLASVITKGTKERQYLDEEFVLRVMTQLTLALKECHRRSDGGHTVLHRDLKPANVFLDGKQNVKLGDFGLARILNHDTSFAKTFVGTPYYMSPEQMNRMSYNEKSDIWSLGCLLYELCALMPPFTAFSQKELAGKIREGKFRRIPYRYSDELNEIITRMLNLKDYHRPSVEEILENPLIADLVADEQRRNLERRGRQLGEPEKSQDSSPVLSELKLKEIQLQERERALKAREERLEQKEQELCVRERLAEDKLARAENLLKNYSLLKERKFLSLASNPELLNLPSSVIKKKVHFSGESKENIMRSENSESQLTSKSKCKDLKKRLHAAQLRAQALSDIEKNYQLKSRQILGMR

[12] = molecular target: T4, Serine/threonine-protein kinase Nek2 (Homo sapiens); details: at 10 µM
[13] = molecular target: T5, Serine/threonine-protein kinase Nek3 (Homo sapiens) (UniProt P51956); details: at 10 µM
T5 sequence (whole entry): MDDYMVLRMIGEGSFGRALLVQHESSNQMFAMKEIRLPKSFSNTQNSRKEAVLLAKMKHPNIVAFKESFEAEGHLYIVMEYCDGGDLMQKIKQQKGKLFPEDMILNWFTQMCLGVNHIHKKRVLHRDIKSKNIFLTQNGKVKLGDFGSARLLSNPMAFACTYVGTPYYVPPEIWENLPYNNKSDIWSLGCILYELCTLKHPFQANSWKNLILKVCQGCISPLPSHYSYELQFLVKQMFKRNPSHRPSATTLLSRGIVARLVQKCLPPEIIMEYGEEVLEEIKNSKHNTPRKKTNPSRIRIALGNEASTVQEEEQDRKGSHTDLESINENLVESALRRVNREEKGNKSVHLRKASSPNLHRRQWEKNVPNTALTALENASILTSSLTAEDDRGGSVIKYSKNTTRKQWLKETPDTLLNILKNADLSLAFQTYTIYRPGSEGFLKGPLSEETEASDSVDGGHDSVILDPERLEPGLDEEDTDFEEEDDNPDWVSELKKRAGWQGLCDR

[14] = molecular target: Serine/threonine-protein kinase tousled-like 2 (Homo sapiens) (UniProt Q86UE8); details: at 1 µM
[15] = molecular target: Serine/threonine-protein kinase tousled-like 2 (Homo sapiens) (UniProt Q86UE8); details: at 10 µM
[16] = molecular target: T6, Testis-specific serine/threonine-protein kinase 1 (Homo sapiens) (UniProt Q9BXA7); details: at 1 µM
T6 sequence (whole entry): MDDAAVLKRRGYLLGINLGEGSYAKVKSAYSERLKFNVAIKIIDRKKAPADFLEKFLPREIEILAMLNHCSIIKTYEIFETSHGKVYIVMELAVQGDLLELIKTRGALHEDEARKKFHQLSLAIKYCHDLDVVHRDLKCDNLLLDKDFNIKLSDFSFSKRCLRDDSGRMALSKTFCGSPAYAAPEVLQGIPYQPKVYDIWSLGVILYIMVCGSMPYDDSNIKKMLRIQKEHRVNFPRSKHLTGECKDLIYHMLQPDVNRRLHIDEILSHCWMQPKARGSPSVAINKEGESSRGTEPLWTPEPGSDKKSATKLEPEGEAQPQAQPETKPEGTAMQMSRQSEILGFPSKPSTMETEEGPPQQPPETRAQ

[17] = molecular target: T6, Testis-specific serine/threonine-protein kinase 1 (Homo sapiens); details: at 10 µM
[18] = molecular target: T7, Testis-specific serine/threonine-protein kinase 2 (Homo sapiens) (UniProt Q96PF2); details: at 1 µM
T7 sequence (whole entry): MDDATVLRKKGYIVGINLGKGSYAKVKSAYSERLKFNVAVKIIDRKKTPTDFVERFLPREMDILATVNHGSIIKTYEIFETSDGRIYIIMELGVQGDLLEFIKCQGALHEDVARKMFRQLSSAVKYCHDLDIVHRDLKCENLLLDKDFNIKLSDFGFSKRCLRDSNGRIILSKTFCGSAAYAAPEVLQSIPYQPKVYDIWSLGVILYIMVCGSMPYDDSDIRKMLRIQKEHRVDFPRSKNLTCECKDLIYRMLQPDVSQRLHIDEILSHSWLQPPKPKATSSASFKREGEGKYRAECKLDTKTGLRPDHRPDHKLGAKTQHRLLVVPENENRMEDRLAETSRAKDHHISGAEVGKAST

[19] = molecular target: T7, Testis-specific serine/threonine-protein kinase 2 (Homo sapiens); details: at 10 µM
[20] = molecular target: T5, Serine/threonine-protein kinase Nek3 (Homo sapiens); details: at 1 µM

Chain of MAP kinase-interacting serine/threonine-protein kinase 2 (Homo sapiens) (Q9HBH9 whole entry, looked up): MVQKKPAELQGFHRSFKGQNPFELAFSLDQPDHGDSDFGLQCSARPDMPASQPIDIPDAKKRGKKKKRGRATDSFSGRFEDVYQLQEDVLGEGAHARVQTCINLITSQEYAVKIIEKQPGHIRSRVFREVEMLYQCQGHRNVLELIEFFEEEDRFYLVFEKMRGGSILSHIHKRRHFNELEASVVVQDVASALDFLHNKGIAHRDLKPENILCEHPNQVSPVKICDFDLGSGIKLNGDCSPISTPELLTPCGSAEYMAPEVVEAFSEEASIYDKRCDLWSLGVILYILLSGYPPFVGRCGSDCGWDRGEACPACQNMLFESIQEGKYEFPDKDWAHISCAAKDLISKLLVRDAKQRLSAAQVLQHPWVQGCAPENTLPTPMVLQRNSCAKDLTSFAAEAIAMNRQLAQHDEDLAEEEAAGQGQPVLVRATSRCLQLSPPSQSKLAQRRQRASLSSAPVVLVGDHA
Chain of Hepatocyte growth factor receptor (Homo sapiens) (P08581 whole entry): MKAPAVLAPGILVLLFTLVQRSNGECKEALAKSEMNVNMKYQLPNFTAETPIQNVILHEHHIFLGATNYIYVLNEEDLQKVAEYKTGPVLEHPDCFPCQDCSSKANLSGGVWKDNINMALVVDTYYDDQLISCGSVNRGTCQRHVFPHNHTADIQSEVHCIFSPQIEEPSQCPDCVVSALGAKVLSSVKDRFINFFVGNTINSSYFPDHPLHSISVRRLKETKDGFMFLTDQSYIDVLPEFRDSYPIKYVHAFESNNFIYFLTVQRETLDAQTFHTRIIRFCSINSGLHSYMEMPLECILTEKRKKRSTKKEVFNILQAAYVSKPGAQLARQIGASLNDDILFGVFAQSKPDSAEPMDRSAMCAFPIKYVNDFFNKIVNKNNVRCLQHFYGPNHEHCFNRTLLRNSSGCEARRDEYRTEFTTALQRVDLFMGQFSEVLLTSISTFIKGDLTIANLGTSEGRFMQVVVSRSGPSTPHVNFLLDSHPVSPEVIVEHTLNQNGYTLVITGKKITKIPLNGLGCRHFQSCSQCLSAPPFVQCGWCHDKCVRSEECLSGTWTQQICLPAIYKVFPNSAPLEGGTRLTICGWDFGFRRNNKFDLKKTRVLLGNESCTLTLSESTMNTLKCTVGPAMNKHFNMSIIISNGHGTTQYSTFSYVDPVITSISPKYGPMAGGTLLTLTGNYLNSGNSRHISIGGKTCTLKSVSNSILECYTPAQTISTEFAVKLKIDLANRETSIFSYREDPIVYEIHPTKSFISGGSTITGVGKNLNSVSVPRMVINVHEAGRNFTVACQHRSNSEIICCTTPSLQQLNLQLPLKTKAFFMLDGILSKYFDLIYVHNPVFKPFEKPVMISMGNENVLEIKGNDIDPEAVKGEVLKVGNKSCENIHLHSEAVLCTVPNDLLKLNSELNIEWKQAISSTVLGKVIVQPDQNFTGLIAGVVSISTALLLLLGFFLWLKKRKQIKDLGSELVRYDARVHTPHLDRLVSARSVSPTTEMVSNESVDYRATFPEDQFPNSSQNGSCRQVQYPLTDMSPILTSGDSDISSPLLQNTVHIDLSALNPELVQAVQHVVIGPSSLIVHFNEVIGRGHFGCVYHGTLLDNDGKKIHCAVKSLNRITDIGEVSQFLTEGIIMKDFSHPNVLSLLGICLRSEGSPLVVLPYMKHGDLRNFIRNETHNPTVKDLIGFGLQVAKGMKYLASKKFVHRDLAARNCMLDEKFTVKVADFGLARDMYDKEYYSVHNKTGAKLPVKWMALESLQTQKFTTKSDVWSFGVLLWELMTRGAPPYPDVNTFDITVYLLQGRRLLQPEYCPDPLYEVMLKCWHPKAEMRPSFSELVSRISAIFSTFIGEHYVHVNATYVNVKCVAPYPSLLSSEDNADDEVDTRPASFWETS
Chain of Serine/threonine-protein kinase tousled-like 2 (Homo sapiens) (Q86UE8 whole entry, looked up): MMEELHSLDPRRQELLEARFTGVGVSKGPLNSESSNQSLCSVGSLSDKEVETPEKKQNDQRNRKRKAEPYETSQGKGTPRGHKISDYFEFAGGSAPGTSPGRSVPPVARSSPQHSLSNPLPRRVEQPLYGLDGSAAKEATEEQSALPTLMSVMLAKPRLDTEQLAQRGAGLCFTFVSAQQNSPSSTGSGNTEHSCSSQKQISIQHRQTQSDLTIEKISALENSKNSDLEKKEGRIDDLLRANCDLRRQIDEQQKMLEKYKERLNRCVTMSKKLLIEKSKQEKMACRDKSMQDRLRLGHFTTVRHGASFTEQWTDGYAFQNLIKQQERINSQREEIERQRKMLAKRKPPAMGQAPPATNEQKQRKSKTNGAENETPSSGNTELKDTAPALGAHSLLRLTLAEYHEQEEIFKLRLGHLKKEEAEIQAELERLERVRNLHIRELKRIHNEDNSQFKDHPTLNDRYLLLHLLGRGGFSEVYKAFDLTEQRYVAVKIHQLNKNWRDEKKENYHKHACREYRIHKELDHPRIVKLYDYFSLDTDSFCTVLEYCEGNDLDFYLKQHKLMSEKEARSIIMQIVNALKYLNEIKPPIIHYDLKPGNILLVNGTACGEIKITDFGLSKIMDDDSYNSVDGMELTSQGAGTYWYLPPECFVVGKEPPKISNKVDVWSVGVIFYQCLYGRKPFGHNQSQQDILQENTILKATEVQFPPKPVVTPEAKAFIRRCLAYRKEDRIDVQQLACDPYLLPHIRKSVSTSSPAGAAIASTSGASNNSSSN

SMILES | residual activity [1] [%] | residual activity [2] [%] | residual activity [3] [%] | residual activity [4] [%] | residual activity [5] [%] | residual activity [6] [%] | residual activity [7] [%] | residual activity [8] [%] | residual activity [9] [%] | residual activity [10] [%] | residual activity [11] [%] | residual activity [12] [%] | residual activity [13] [%] | residual activity [14] [%] | residual activity [15] [%] | residual activity [16] [%] | residual activity [17] [%] | residual activity [18] [%] | residual activity [19] [%] | residual activity [20] [%]
O=[N+]([O-])/C=C/c1ccc2c(c1)OCO2 | 106 | 108 | 111 | 96 | 116 | 105 | 127 | 114 | 90 | 106 | 87 | 98 | 107 | 99 | 97 | 96 | 94 | 87 | 74 | 
Nc1nc(Nc2ccc(S(N)(=O)=O)cc2)nn1C(=S)Nc1c(F)cccc1F |  |  |  |  |  |  |  |  |  |  |  |  |  |  |  |  |  | 61 |  | 
COc1cc2ncnc(Nc3ccc(OCc4ccccc4)cc3)c2cc1OC | 64 | 49 | 87 | 87 | 90 | 68 | 118 | 77 | 99 | 101 | 101 | 113 | 80 | 115 | 96 | 104 | 90 | 107 | 102 | 90
O=[N+]([O-])c1ccc(-c2nc(-c3ccc(F)cc3)c(-c3ccncc3)[nH]2)cc1 |  |  |  |  |  |  |  |  |  |  |  |  |  |  |  |  |  | 100 |  | 
COc1cc(OC)c(/C=C2\C(=O)Nc3ccccc32)c(OC)c1 | 95 | 93 | 103 | 94 | 99 | 96 | 88 | 78 | 43 | 61 | 90 | 91 | 96 | 91 | 85 | 92 | 91 | 102 | 99 | 80
CC(C)c1nn(-c2c(Cl)cccc2Cl)c2nc(Cc3ccc(OCCO)cc3)[nH]c(=O)c12 |  |  |  |  |  |  |  |  |  |  |  |  |  |  |  |  |  | 93 |  | 
